Bioassay records (PubChem BioAssay)
In the library only some 0.47% were active in any assay of this set; here they are far more common.
AID inh = Primary qHTS assay for inhibitors of Activation Induced Cytidine Deaminase (AID): AID signal; Single-stranded DNA cytosine deaminase (Homo sapiens), Q9GZX7; AID deamination FRET fluorescence, UDG-coupled, 4 h; Potency, µM (top dose mostly 115 µM), hits mostly inhibitors; actives 0.32% (n = 91,000); AID 1347428, 2020; further: nearly all actives have a fitted effect of over 25% in size
Target sequence (Q9GZX7 whole entry, looked up): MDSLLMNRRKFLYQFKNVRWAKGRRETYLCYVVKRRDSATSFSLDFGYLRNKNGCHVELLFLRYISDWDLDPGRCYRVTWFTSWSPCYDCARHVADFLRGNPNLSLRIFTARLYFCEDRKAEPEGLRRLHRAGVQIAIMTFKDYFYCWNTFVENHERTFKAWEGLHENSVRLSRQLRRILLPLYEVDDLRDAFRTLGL
UDG counter = Primary qHTS assay for inhibitors of Activation Induced Cytidine Deaminase (AID): UDG Counterscreen signal; actives 0.14% (n = 91,000); Uracil-DNA glycosylase; Potency, µM (series often up to 115 µM), most hits filed as inhibitors; FRET deamination/UDG coupled assay, UDG read, 4 h; AID 1347430, 2020; further: nearly all actives have a fitted effect of over 65% in size
Large screens that a line does not name were inactive. The call rests on the fitted dose curve; in most records, active means well fitted curve in the direction sought with a large enough effect; inconclusive means small, poorly fitted or top-dose-only effect, or another doubt; inactive means no such curve, though single readings can be large; an effect the other way counts as inactive or inconclusive.

[N-]=[N+]=Nc1ccc(C(=O)CSC[C@H](NC(=O)CC[C@H](N)C(=O)O)C(=O)NCC(=O)O)cc1	AID inh 89.1µM
COc1ccc2[nH]c(C)c(C(=O)CN3CCC(C)CC3)c2c1	none
N[C@@H](CCC(=O)N[C@H](CSN=O)C(=O)NCC(=O)O)C(=O)O	none
Cc1ccc(C(=O)N(Cc2ccncc2)C2CC2)cc1	none
CCc1ccc(C(=O)c2cn(CC(=O)Nc3ccc(F)c(F)c3)c3cc(OC)c(OC)cc3c2=O)cc1	none
O=S1(=O)c2ccccc2N(Cc2ccc(F)cc2)c2ccccc21	AID inh inconclusive
COc1ccc(NC(=O)CC2Nc3ccccc3NC2=O)cc1 (stereo unspecified)	none
CCCCOC(=O)COc1ccc2c(=O)c(-c3ccccc3OC)coc2c1	none
COc1ccc(OC)c(CNC(=O)c2nn(C)c3c2CS(=O)(=O)c2ccccc2-3)c1	AID inh 39.8µM
CC(=O)Nc1ccc(S(=O)(=O)N2CCC(NC(=O)CCC(C)C)CC2)cc1	none
COc1cccc(N2CCN(C(=O)CCS(=O)(=O)c3ccc4c(c3)CC(=O)N4C)CC2)c1	UDG counter inconclusive
N#Cc1ccsc1NC(=O)CSc1nnc(-c2ccccc2F)n1C1CCCCC1	none
Cc1ccc2c(=O)c(-c3nc(-c4ccc(Cl)cc4)no3)cn(CC(=O)NCc3ccco3)c2n1	none
N#C/C(=C/C1=Cc2cc(Cl)ccc2OC1)c1nc2ccccc2[nH]1	none
O=C1CCC/C(=N/NC(=O)c2ccc(Cl)cc2)C1	none
CC1C/C(=N/NC(=S)Nc2ccc(SC(F)F)cc2)CC(C)(C)C1 (stereo unspecified)	none
Cc1cc(C)cc(CCCCCCCCCCCC(=O)O)c1	AID inh 79.4µM
COc1cc(CNC2CCCC2)ccc1OCc1ccccc1	none
Cc1ccc(C)c(CSc2ccc3nnc(CCNS(=O)(=O)c4ccccc4)n3n2)c1	AID inh inconclusive
Cc1ccc(-c2c(C(=O)O)sc3c2cnc2ccc(C)cc23)cc1	AID inh inconclusive
Cc1oc(-c2ccccc2)nc1Cn1cccc(C(F)(F)F)c1=O	none
Clc1ccccc1-c1nc(N2CCCCC2)c2ccccc2n1	none
Cc1ccc(NC(=O)C2=C(c3ccccc3)NC(=S)NC2c2ccc(Br)cc2)cc1 (stereo unspecified)	none
COC(=O)c1ccc(NC(=O)CN(Cc2ccccc2)S(=O)(=O)c2ccc(C)cc2)cc1	none
Clc1ccc(-c2noc3ncnc(NCCc4ccccc4)c23)cc1	AID inh 25.1µM
CN1C(=O)Cc2cc(S(=O)(=O)CCC(=O)N3CCN(c4ccc(Cl)cc4)CC3)ccc21	UDG counter 89.1µM
O=C(NCc1cccs1)c1ccc(CSc2nc3ccncc3n2Cc2ccccc2F)cc1	AID inh 79µM
Cc1ccc(Cc2nc3ccccc3nc2SCC(=O)N2CCCCC2C)cc1 (stereo unspecified)	AID inh 50.1µM
CCOc1ccc(C(=O)Nc2ccc3nc(N(CC)CC)cc(C)c3c2)cc1	none
Cc1ccc(NC(=O)c2c(C)nc3sc(C(=O)Nc4ccc(F)cc4)c(N)c3c2-c2ccccc2Cl)c(C)c1	none
CC(C)c1ccc(S(=O)(=O)c2nnn3c2nc(N2CCN(C)CC2)c2sccc23)cc1	AID inh 18µM
CCN1c2ccccc2-n2cccc2C12CCN(C(=O)Nc1ccccc1Br)CC2	none
Nc1cccc(C#Cc2ccccc2)c1	none
Cc1ccc(-n2nnnc2C2(Nc3ccccc3)CCCCC2)cc1	none
CCCCC(=O)OCc1c(C(=O)OCC)sc(N)c1C#N	none
CCOc1ccc(-c2nn(-c3ccccc3)cc2C2NC(=O)NC(C)=C2C(=O)OC(C)C)cc1 (stereo unspecified)	AID inh 45µM, UDG counter inconclusive
COc1cccc(-c2nc(N3CCCCCC3)c3ccccc3n2)c1O	AID inh inconclusive, UDG counter 89.1µM
COc1ccc(-c2c(C#N)c(SCC(=O)Nc3ccccc3C)nc(C)c2C(=O)Nc2ccc(Cl)cc2)cc1	UDG counter inconclusive
Cc1[nH]c2ccccc2c1C(=O)C(Cl)c1ccccc1 (stereo unspecified)	none
N#Cc1nc(/C=C/c2cccs2)oc1NC1CC1	none
CCn1cc2nc(SCc3cccc(C)c3)n(CCc3ccccc3)c(=O)c2n1	AID inh 35.5µM
CCOC(=O)c1ccc(NC(=O)CC2Nc3cccc4cccc(c34)NC2=O)cc1 (stereo unspecified)	AID inh inconclusive
CC1(C)CCC2=C(O1)c1ccccc1C(=O)C2=O	AID inh 7.94µM
O=C(NCc1cccs1)c1ccc2c(=O)n3nc(Nc4ccccc4)sc3nc2c1	none
CCc1ccc(Nc2nnc(-n3nc(C)cc3C)c3ccccc23)cc1	none
C/C(=C\C=C\c1ccco1)C(=O)c1ccc(Br)cc1	none
O/N=C\c1ccc(OCc2ccccc2Cl)cc1	none
CCc1ccc(C(=O)c2cn(Cc3ccc(F)cc3)c3cc(OC)c(OC)cc3c2=O)cc1	AID inh 35.5µM
Cc1cccc(N(CC(=O)NCCc2ccccc2)S(=O)(=O)c2ccccc2)c1C	none
CC(C)(C)c1cc(NC(=O)Nc2ccc(F)cc2)no1	none
CCCCn1c(N)c(N(CC)C(=O)c2cc(CCC)c(C)s2)c(=O)[nH]c1=O	none
CC(=O)N1CCc2c(sc3nc(SCC(C)C)n(-c4ccc(C)c(Cl)c4)c(=O)c23)C1	AID inh 25.1µM, UDG counter 79.4µM
c1ccc(OCCN2CCC(c3nc4ccccc4s3)CC2)cc1	none
Cc1cccc(OCC(=O)Nc2cc(-c3nn(C)c(=O)c4ccccc34)ccc2N2CCOCC2)c1	AID inh inconclusive, UDG counter 89.1µM
Cc1ccc(C)c(-c2ccc(=O)n(Cc3ccc(F)cc3Cl)n2)c1	AID inh 31.6µM, UDG counter inconclusive
CC(=O)c1ccc(NC(=O)CC2Nc3cccc4cccc(c34)NC2=O)cc1 (stereo unspecified)	AID inh 79.4µM, UDG counter inconclusive
COC(=O)c1c2c(c3ccccc3c1-c1ccccc1)OC(c1ccc(OC)cc1)(c1ccc(OC)cc1)C=C2	none
Cc1ccc(NC(=O)COc2ccc(-c3nn(C)c(=O)c4ccccc34)cc2)cc1	AID inh inconclusive
O=C(Nc1ccccc1)c1sc(NC2CCCCC2)nc1-c1ccc([N+](=O)[O-])cc1	none
CCn1cc(C(=O)N2CCN(c3cc(Cl)ccc3C)CC2)c2cc(OC)c(OC)cc2c1=O	none
CCOCCCn1c(=N)c(C(=O)NC(C)c2ccccc2)cc2c(=O)n3cccc(C)c3nc21 (stereo unspecified)	AID inh 22.4µM
COc1cc(C2CC(=O)Nc3nc(N4CCCCC4)sc32)cc(OC)c1OC (stereo unspecified)	AID inh 35.5µM
FC(F)(F)c1cccc(N/N=C/c2ccc(Br)cc2)c1	none
CCN(CC)C(=O)CSc1nc(-c2ccccc2F)nc2c1Cc1c(CO)cnc(C)c1O2	AID inh 28µM
O=C(/C=C/c1cccc(Br)c1)c1cccc(O)c1	none
Oc1ccc(NCc2ccc(OCc3ccccc3Cl)cc2)cc1	AID inh 35µM, UDG counter 79µM
CCc1ccc(NC(=O)CSc2nc(C)c(C(=O)Nc3ccc(Cl)cc3)c(-c3ccc(OC)cc3)c2C#N)cc1	AID inh inconclusive, UDG counter 89.1µM
Cc1cccc(NC(=O)Cc2c(C)nc3nc(-c4cccs4)nn3c2C)c1C	none
CCOc1ccc(Nc2nnc(-n3nc(C)cc3C)c3ccccc23)cc1	UDG counter 79.4µM
CCn1cc2nc(SCc3cccc(Cl)c3)n(Cc3ccc(C)cc3)c(=O)c2n1	none
Cc1ccc(-c2c(-c3cn4ccc(C)cc4n3)c(=O)n(C)c(=O)n2C)cc1	none
COc1cc(/C=C(/C#N)C(=O)C(C)C)cc(Cl)c1O	none
